From PubChem BioAssay
The source made the active and inactive calls. Unless noted, the rule behind the calls is not given here.

Assays:
[1] = HepG2 liver cancer cell viability effects, profiling panel, resazurin fluorescence, 24 h, PK04 Diversity Set (AID 1172); conditions: higher = more signal; note: test concentration not given here
[2] = basal S. cerevisiae growth modulation, no modifier, primary screen, OD600, strain BY4716, 24 h, basal condition (AID 1173); conditions: OD600, 24 h, higher = more signal, called active from +8 up or from −8 down
[3] = MM1S myeloma cell viability, profiling panel, resazurin fluorescence, basal, 24 h, PK04 Diversity Set (AID 1174); conditions: higher = more signal, called active from +8 up or from −8 down;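 note: MM1S multiple myeloma cell line; test concentration not given here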
[4] = target: Dihydroorotate dehydrogenase (quinone), mitochondrial (Plasmodium falciparum (isolate 3D7)) (UniProt Q08210); experiment: PfDHODH enzyme inhibitors, primary screen, biochemical, C-terminal His tag, absorbance 600 nm (AID 1175); conditions: DCIP absorbance 600 nm, higher = more signal, called active from +8 up or from −8 down;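 note: recombinant parasite enzyme with a five histidine tag at its C terminus; test concentration not given here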
[5] = P. aeruginosa biofilm formation inhibitors, primary screen, strain PAO1, LB-PBS medium, absorbance 600 nm (AID 1176); note: test concentration not given here; conditions: P. aeruginosa PAO1 growth/biofilm, A600, 12 h; higher = more signal
[6] = S. cerevisiae RM11-1a growth modifiers, primary screen, strain RM11-1a, OD600, basal, 24 h (AID 1177); conditions: OD600, 24 h, higher = more signal, called active from +8 up or from −8 down;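 note: cultures grown under basal conditions with no added stressor; test concentration not given here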
[7] = E. coli acrAB mutant growth effects, primary screen, E. coli filamentation inducers, strain DRC39, OD650, 24 h (AID 1178); conditions: higher = more signal, called active from +8 up or from −8 down;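 note: growth measured as culture turbidity by optical density at 650 nm; test concentration not given here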
[8] = E. coli acrAB mutant growth effects, primary screen, E. coli filamentation inducers, strain DRC39, OD650, 48 h (AID 1179);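 note: screen aims at cell division blockers that make cells filament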; conditions: E. coli DRC39 delta-acrAB growth, higher = more signal, called active from +8 up or from −8 down
[9] = RPMI8226 myeloma cell viability, profiling panel, resazurin fluorescence, basal, 24 h, PK04 Diversity Set (AID 1180); conditions: higher = more signal;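 note: RPMI8826 multiple myeloma cell line at 5000 cells per well; test concentration not given here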
[10] = target: E3 ubiquitin-protein ligase XIAP (Homo sapiens) (UniProt P98170); experiment: XIAP binders, primary screen, biophysical, small-molecule microarray, fluorescence 635 nm (AID 1181); conditions: small-molecule microarray binding, higher = more signal;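 note: score merges 667 nm emission and signal to noise over triplicate slides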
Chain of E3 ubiquitin-protein ligase XIAP (Homo sapiens) (P98170 whole entry, looked up): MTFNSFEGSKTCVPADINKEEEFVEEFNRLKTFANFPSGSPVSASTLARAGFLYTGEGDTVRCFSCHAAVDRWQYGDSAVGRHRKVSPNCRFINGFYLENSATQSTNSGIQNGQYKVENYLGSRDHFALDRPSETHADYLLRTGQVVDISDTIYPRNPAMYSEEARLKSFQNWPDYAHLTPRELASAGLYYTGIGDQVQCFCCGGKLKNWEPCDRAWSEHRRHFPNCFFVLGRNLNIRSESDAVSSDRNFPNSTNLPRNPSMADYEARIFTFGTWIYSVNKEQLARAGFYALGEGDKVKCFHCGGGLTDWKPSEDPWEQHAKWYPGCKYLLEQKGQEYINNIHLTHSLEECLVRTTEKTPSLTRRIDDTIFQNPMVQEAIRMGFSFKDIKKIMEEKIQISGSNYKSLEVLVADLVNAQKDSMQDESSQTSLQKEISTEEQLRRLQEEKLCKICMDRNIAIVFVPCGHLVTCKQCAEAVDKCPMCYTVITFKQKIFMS

Chain of Dihydroorotate dehydrogenase (quinone), mitochondrial (Plasmodium falciparum (isolate 3D7)) (Q08210 whole entry, looked up): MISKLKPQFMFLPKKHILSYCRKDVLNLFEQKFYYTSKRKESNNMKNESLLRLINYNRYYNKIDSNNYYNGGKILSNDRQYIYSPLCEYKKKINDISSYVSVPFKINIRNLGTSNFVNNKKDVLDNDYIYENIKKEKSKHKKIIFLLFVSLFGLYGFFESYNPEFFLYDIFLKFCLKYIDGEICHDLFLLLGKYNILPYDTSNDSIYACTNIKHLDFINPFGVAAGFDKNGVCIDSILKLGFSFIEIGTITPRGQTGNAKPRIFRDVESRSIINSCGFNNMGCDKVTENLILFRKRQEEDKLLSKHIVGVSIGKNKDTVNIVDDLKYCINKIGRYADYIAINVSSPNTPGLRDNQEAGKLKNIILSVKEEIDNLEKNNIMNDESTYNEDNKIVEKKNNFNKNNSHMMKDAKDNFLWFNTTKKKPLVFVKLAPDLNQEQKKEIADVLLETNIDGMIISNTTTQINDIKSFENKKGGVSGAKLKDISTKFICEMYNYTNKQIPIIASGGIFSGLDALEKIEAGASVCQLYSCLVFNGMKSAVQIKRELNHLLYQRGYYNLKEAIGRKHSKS

Row | Compound | z-score [1] | z-score [2] | z-score [3] | composite z-score [4] | z-score [5] | z-score [6] | z-score [7] | z-score [8] | z-score [9] | composite z-score [10]
1 | NC(=O)[C@@H]1[C@H]2C(=O)O[C@H](c3ccccc3)[C@H](c3ccccc3)N2[C@H](c2ccc(OCCO)cc2)[C@@]12C(=O)Nc1ccc(C#CCCO)cc12 | -0.632 | -0.349 (inactive) | -0.729 (inactive) | -1.26 (inactive) | 1.42 (inactive) | 1.27 (inactive) | 0.544 (inactive) | 0.721 (inactive) | -0.83 | 0.216
2 | COc1ccc(NC(=O)O[C@H]2[C@@H]3OC(=O)[C@H](Cc4cccc(Br)c4)C/C=C/C[C@@H](Cc4cccc(Br)c4)C(=O)O[C@H]3[C@@H](OC)O[C@@H]2CO)cc1 | -0.868 | -0.413 (inactive) | -0.37 (inactive) | 0.732 (inactive) | 0.47 (inactive) | 0.604 (inactive) | 0.365 (inactive) | 0.855 (inactive) | -0.517 | -0.555
3 | CCN(CC)c1ccc(N2CC=CC34O[C@@H]5C=CCCOC(=O)C5[C@H]3C(=O)N(CCO)[C@@H]4C2=O)cc1 (stereo not given in full) | 0.0656 | -0.371 (inactive) | -0.281 (inactive) | -1.3 (inactive) | 0.469 (inactive) | -0.106 (inactive) | 0.449 (inactive) | 0.2 (inactive) | 0.553 | 0.0074
4 | CCOC(=O)C1=C[C@@H](C(C)(C)C)N(S(=O)(=O)c2ccc(C)cc2)[C@H]1c1cccc(Cl)c1 | -0.594 | 2.15 (inactive) | -1.66 (inactive) | 1.08 (inactive) | 0.16 (inactive) | 2.81 (inactive) | -0.326 (inactive) | -0.104 (inactive) | -3.41 | -0.0994
5 | CCOC(=O)C[C@H]1[C@H](OC(=O)c2cc3ccccc3oc2=O)[C@@H](NC(=O)c2ccc3ccccc3c2)c2cc(OCCCO)ccc2N1C(=O)Cc1ccc(OC)cc1 | 0.98 | -0.399 (inactive) | -0.0697 (inactive) | 0.0533 (inactive) | -0.304 (inactive) | 0.0085 (inactive) | 0.406 (inactive) | -0.224 (inactive) | -0.137 | -0.169
6 | O=C1OCC=C[C@H]2OC34C=CCN(c5ccc6ccccc6c5)C(=O)[C@H]3N(CCCCCO)C(=O)[C@@H]4[C@@H]12 (stereo not given in full) | -0.658 | -0.459 (inactive) | -0.818 (inactive) | 0.28 (inactive) | -0.634 (inactive) | 0.176 (inactive) | -1.19 (inactive) | -1.3 (inactive) | -0.887 | -0.0286
7 | O=C(N1CCOCC1)[C@@]1(CCS(=O)(=O)c2ccccc2)N=C(c2ccc(OCCCO)cc2)O[C@H]1c1ccccc1 | -0.285 | 1.24 (inactive) | -0.986 (inactive) | 0.225 (inactive) | 1.02 (inactive) | 0.0235 (inactive) | 0.0835 (inactive) | 0.0231 (inactive) | -1.09 | 0.3
8 | CN1C(=O)C2C(C1=O)C1C=C(CCCO)C2C(C2CC2)N1Cc1cc2c(cc1Br)OCO2 (stereo not given) | -0.622 | -0.975 (inactive) | -1 (inactive) | -0.341 (inactive) | 0.0721 (inactive) | 0.0644 (inactive) | -0.344 (inactive) | -0.291 (inactive) | -0.543 | -0.113
9 | O=C1O[C@H](c2ccccc2)[C@H](c2ccccc2)N2[C@H]1[C@@H](C(=O)Nc1nc3ccccc3s1)[C@]1(C(=O)Nc3ccc(C#CC4=CCCCC4)cc31)[C@H]2c1ccc(O)cc1 | 0.98 | -1.03 (inactive) | 0.306 (inactive) | 0.667 (inactive) | 0.517 (inactive) | -0.286 (inactive) | 0.442 (inactive) | 0.382 (inactive) | 0.422 | -0.13
10 | COCC1C2CC[C@H]3C(OCc4ccc(OC)cc4)OC[C@]4(C)[C@H]3C2=C(CN4C(=O)OC(C)(C)C)[C@H](C)C1COC (stereo not given in full) | -0.819 | -0.316 (inactive) | -0.79 (inactive) | -0.566 (inactive) | 0.796 (inactive) | -0.688 (inactive) | -0.705 (inactive) | 0.286 (inactive) | -0.723 | 0.441
11 | Cc1ccc(S[C@]2(C(=O)NCc3ccccc3)CC(=O)N(Cc3cc(C(F)(F)F)cc(C(F)(F)F)c3)[C@@H]2c2ccc(CO)cc2I)cc1 | 1.24 | -3.9 (inactive) | -2.82 (inactive) | -0.459 (inactive) | 0.0214 (inactive) | -0.741 (inactive) | 0.671 (inactive) | 0.602 (inactive) | -1.17 | -0.0622
12 | COC(=O)[C@@]1(Cc2ccccc2CN=[N+]=[N-])N=C(c2ccc(OCCCO)cc2)O[C@H]1c1ccccc1CN=[N+]=[N-] | -1.67 | 1.66 (inactive) | -4.85 (inactive) | 2.46 (inactive) | 2.8 (inactive) | 2.88 (inactive) | 1.53 (inactive) | -0.47 (inactive) | -4.32 | -0.113
13 | C=C(COC)C(=O)CC[C@H](OC(=O)c1cccnc1)c1ccc(CO)o1 | -0.655 | -1.29 (inactive) | -0.317 (inactive) | -3.37 (inactive) | 0.142 (inactive) | -0.663 (inactive) | -0.659 (inactive) | -0.649 (inactive) | -0.732 | 0.0565
14 | CCOC(=O)C=Cc1ccccc1O | -0.193 | -9.29 (active) | -0.056 (inactive) | -0.576 (inactive) | 0.0236 (inactive) | -8.46 (active) | -0.0367 (inactive) | -0.276 (inactive) | -0.234 | 0.125
15 | C=CCC(OC(C)=O)[C@@H]1[C@@H](N(Cc2ccc(-c3ccccc3)cc2)C(=O)c2ccc(C)cc2)c2cc(OCCCO)ccc2N1C(=O)Cc1ccc2ccccc2c1 (stereo not given in full) | 1.03 | -0.516 (inactive) | 1.38 (inactive) | -1 (inactive) | 0.219 (inactive) | -1.72 (inactive) | 1.64 (inactive) | 1.93 (inactive) | 1.22 | -0.02
16 | C=C[C@@H](OC)[C@H](OC(=O)Nc1ccc(OC)cc1)c1ccc(OC)c(O)c1 | 0.358 | -1.19 (inactive) | -0.143 (inactive) | -0.0589 (inactive) | 0.295 (inactive) | 0.445 (inactive) | 0.724 (inactive) | 0.367 (inactive) | 0.185 | 0.431
17 | CCOC(=O)C1=CC[C@@H](c2ccccc2)N(S(=O)(=O)c2ccc(C)cc2)[C@H]1c1cccc(OC)c1 | 0.0088 | 2.25 (inactive) | -0.387 (inactive) | -0.777 (inactive) | 0.325 (inactive) | 1.21 (inactive) | -0.577 (inactive) | 0.244 (inactive) | -1.22 | -0.022
18 | Cc1ccc(S[C@]2(C(=O)NC(C)C)CC(=O)N(Cc3ccccc3Cl)[C@@H]2c2ccc(CO)cc2)cc1 | -0.167 | -0.624 (inactive) | -0.514 (inactive) | -0.674 (inactive) | 1.52 (inactive) | 0.343 (inactive) | -0.332 (inactive) | -0.963 (inactive) | 0.351 | -0.0072
19 | NC(=O)N1C(=O)C2C(C1=O)C1C=C(CCCO)C2C(C2CC2)N1Cc1cccc(OC(F)(F)F)c1 (stereo not given) | -0.807 | -1.33 (inactive) | -0.217 (inactive) | -1.26 (inactive) | -0.0585 (inactive) | -0.0011 (inactive) | -0.149 (inactive) | -0.508 (inactive) | -0.762 | 0.312
20 | C[C@]1(C(=O)NCC(F)(F)F)c2ccccc2C(=O)N(Cc2ccccc2)[C@H]1c1ccc(CO)cc1 | -0.398 | 0.0742 (inactive) | 0.525 (inactive) | 0.721 (inactive) | -0.0807 (inactive) | 0.433 (inactive) | 0.242 (inactive) | 0.824 (inactive) | 0.937 | -0.102
21 | C=CCC(OC(C)=O)[C@@H]1[C@@H](N(Cc2cccc3ccccc23)C(=O)c2ccc(-c3ccccc3)cc2)c2cc(OCCCO)ccc2N1C(=O)c1ccc(-c2ccccc2)cc1 (stereo not given in full) | -0.132 | -0.166 (inactive) | 0.116 (inactive) | -0.948 (inactive) | 0.055 (inactive) | -0.929 (inactive) | -0.277 (inactive) | -0.228 (inactive) | 0.0263 | -0.114
22 | COc1cc2c(cc1OC)CN(C(=O)[C@@H]1[C@H]3C(=O)O[C@H](c4ccccc4)[C@H](c4ccccc4)N3[C@H](c3ccc(O)cc3)[C@@]13C(=O)Nc1ccc(C#CCCO)cc13)CC2 | 0.0462 | 1.03 (inactive) | -1.22 (inactive) | 0.838 (inactive) | 1.2 (inactive) | 1.66 (inactive) | 0.437 (inactive) | 0.258 (inactive) | -0.657 | -0.269
23 | COCCOC(=O)N1C(=O)[C@@]2(c3cc(C#CC4=CCCCC4)ccc31)[C@H](C(=O)N1CCCCCCC1)[C@H]1C(=O)O[C@H](c3ccccc3)[C@H](c3ccccc3)N1[C@@H]2c1ccc(OCCO)cc1 | 0.111 | -0.145 (inactive) | -0.341 (inactive) | -1.9 (inactive) | 2.26 (inactive) | 1.16 (inactive) | -0.427 (inactive) | -0.311 (inactive) | 0.169 | 0.144
24 | [N-]=[N+]=Nc1ccccc1[C@@H]1OC(c2ccc(OCCCO)cc2)=N[C@]1(Cc1ccccc1)C(=O)NCc1ccccc1 | -0.421 | 0.152 (inactive) | -3.62 (inactive) | 0.613 (inactive) | 0.563 (inactive) | 0.265 (inactive) | -0.324 (inactive) | -0.441 (inactive) | -3.62 | 0.338
25 | C=CCNC(=O)[C@@H]1[C@H]2C(=O)O[C@H](c3ccccc3)[C@H](c3ccccc3)N2[C@H](c2ccc(O)cc2)[C@@]12C(=O)N(C(=O)OCCOC)c1ccc(C#CCCO)cc12 | 0.02 | -0.363 (inactive) | -1.12 (inactive) | -0.855 (inactive) | 0.249 (inactive) | 0.782 (inactive) | 0.37 (inactive) | 0.479 (inactive) | -0.299 | -0.0749
